# Data from PubChem BioAssay (NCI).
# Where “and” joins values, the source holds several entries; their conditions need not be identical. Identical values can stand only once. About 83,000 compounds went through this panel and 20% of them were active in at least one assay; those are over-represented in the sample as a whole.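 Cell lines were cultured in 96-well plates, exposed to a single compound concentration, and assessed for percent growth 48 hours later.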 Calls of active or inactive are those of the source. How the source made its calls: active means growth percent below 10; inactive means the rest.
# How the values were obtained:
# Assay in all cases: NCI-60 one-dose screen, 48 h (100 = growth as untreated, 0 = no growth, -100 = all killed)
# Settings in all cases: 10 µM unless noted
# HCT-15 colon = tested on: HCT-15 colon
# HT29 colon = tested on: HT29 colon
# SNB-75 CNS = tested on: SNB-75 CNS
# SNB-19 CNS = tested on: SNB-19 CNS
# PC-3 prostate = tested on: PC-3 prostate
# SK-MEL-5 melanoma = tested on: SK-MEL-5 melanoma
# UACC-62 melanoma = tested on: UACC-62 melanoma
# LOX IMVI melanoma = tested on: LOX IMVI melanoma
# SK-MEL-28 melanoma = tested on: SK-MEL-28 melanoma
# U251 CNS = tested on: U251 CNS
Compound,growth (HCT-15 colon),growth (HT29 colon),growth (SNB-75 CNS),growth (SNB-19 CNS),growth (PC-3 prostate),growth (SK-MEL-5 melanoma),growth (UACC-62 melanoma),growth (LOX IMVI melanoma),growth (SK-MEL-28 melanoma),growth (U251 CNS)
N#CCCOc1ccccc1,97.5% (inactive),100% (inactive),101% (inactive),108% (inactive),88.7% (inactive),105% (inactive),127% (inactive),102% (inactive),101% (inactive),
O=C(O)c1cc(C(=O)O)cc([N+](=O)[O-])c1,104% (inactive),105% (inactive),,106% (inactive),96.4% (inactive),104% (inactive),105% (inactive),97.4% (inactive),,100% (inactive)
Nc1ccc(N=Nc2ccc(S(=O)(=O)O)cc2)cc1S(=O)(=O)O,102% (inactive) and 96.7% (inactive),118% (inactive) and 96.2% (inactive),,96.5% (inactive),92.2% (inactive) and 74% (inactive),111% (inactive) and 103% (inactive),104% (inactive) and 94.8% (inactive),93.7% (inactive) and 92.1% (inactive),,99.6% (inactive) and 95.5% (inactive)
CCN(CC)CCC(CNc1c2ccc([N+](=O)[O-])cc2nc2cc(OC)c(OC)cc12)c1ccccc1 (stereo not given),-29.4% (active) and -71.4% (active),3.73% (active) and -97.3% (active),-95.7% (active) and -97.6% (active),-42.9% (active) and -93.8% (active),-62.6% (active) and -97.1% (active),-81.8% (active) and -100% (active),,-62.2% (active) and -100% (active),-84.8% (active),-44.7% (active) and -100% (active)
COc1ccc(CCN(C)CCCC(C#N)(c2ccc(OC)c(OC)c2)C(C)C)cc1OC (stereo not given),94% (inactive) and 86.4% (inactive) and 101% (inactive),79.2% (inactive) and 74.7% (inactive) and 93.8% (inactive),65% (inactive) and -24.5% (active) and 86.8% (inactive),107% (inactive) and 101% (inactive) and 105% (inactive),76.3% (inactive) and 68.4% (inactive) and 95.5% (inactive),94% (inactive) and 99.8% (inactive) and 101% (inactive),,92.3% (inactive) and 95.4% (inactive) and 92.7% (inactive),106% (inactive) and 99.7% (inactive),90.4% (inactive) and 95.2% (inactive) and 99.9% (inactive)
Oc1nc(NCCc2ccccc2)sc1/C=C1\C=Nc2ncccc21,33.5% (inactive) and 36.5% (inactive),27.8% (inactive) and 30.6% (inactive),,12.1% (inactive),19.2% (inactive) and 25.9% (inactive),-0.16% (active) and 14.5% (inactive),-1.3% (active) and -1.44% (active),8.25% (active) and 16.3% (inactive),0.815% (active) and 16% (inactive),7.63% (active) and 15.8% (inactive)
C=C1C(=O)O[C@H]2[C@H]1CC/C(COC(=O)NC1CCC(O)CC1)=C\CC[C@@]1(C)O[C@@H]21 (stereo not given in full),92.2% (inactive) and 85.3% (inactive),60% (inactive) and 43.7% (inactive),71% (inactive) and 71.7% (inactive),100% (inactive) and 99.5% (inactive),95.5% (inactive) and 90.6% (inactive),,,90.3% (inactive) and 86.9% (inactive),,91.8% (inactive) and 88.3% (inactive)
O=[N+]([O-])c1ccc(-n2[nH]nnc2=S)cc1,97.5% (inactive),99.2% (inactive),,98.1% (inactive),92% (inactive),122% (inactive),94.6% (inactive),94.4% (inactive),106% (inactive),108% (inactive)
Cc1ccc(-c2noc(C)n2)cc1,101% (inactive),98.3% (inactive),85.9% (inactive),105% (inactive),97.9% (inactive),99.7% (inactive),105% (inactive),99.7% (inactive),110% (inactive),
Nc1n[nH]c(=S)n1-c1ccc(Cl)cc1,99.3% (inactive),101% (inactive),82% (inactive),99.4% (inactive),97.1% (inactive),105% (inactive),,94.6% (inactive),,98.1% (inactive)
COc1ccc2c(=O)cc(-c3ccccc3)[nH]c2c1,22.6% (inactive) and 19.2% (inactive),-3.3% (active) and 5.55% (active),,29.6% (inactive) and 27% (inactive),18.5% (inactive) and 19.4% (inactive),21.5% (inactive) and 12.7% (inactive),38.4% (inactive) and 20% (inactive),48.3% (inactive) and 49% (inactive),39.3% (inactive) and 70.8% (inactive),12.2% (inactive) and 15.6% (inactive)
O[C@H](c1cc(C(F)(F)F)nc2c(C(F)(F)F)cccc12)[C@@H]1CCCCN1,70.8% (inactive) and 82.5% (inactive),47.5% (inactive),,60.1% (inactive) and 65.9% (inactive),42.7% (inactive) and 45% (inactive),84.9% (inactive) and 74.2% (inactive),70.5% (inactive) and 67.8% (inactive),11.6% (inactive) and 7.96% (active),94.4% (inactive) and 88.8% (inactive),42.6% (inactive) and 45.9% (inactive)
COc1cc(C(=O)N/N=C/c2ccc(N(C)C)cc2)cc(OC)c1OC,20% (inactive),,,53.3% (inactive),25.4% (inactive),7.49% (active),43.1% (inactive),20.5% (inactive),,3.96% (active)
Nc1ccccc1Nc1ccccc1,86.8% (inactive) and 83.1% (inactive),118% (inactive) and 97.4% (inactive),,97.9% (inactive) and 105% (inactive),87.6% (inactive) and 91.7% (inactive),89.5% (inactive) and 94.7% (inactive),98.8% (inactive) and 99.3% (inactive),85.1% (inactive) and 87% (inactive),109% (inactive) and 101% (inactive),89.3% (inactive) and 86.7% (inactive)
CC1=C(/C=C/C(C)=C/C=C/C(C)=C/C(=O)O)C(C)(C)CCC1,91.4% (inactive) and 81.1% (inactive) and 92% (inactive),88.7% (inactive) and 89.2% (inactive) and 96% (inactive),,86.1% (inactive) and 97.4% (inactive) and 90.3% (inactive),88.3% (inactive) and 89.7% (inactive) and 101% (inactive),83.5% (inactive) and 86.5% (inactive) and 99.3% (inactive),73.2% (inactive) and 80.4% (inactive) and 61.3% (inactive),91% (inactive) and 85.3% (inactive) and 89.9% (inactive),109% (inactive) and 116% (inactive),83.2% (inactive) and 87.1% (inactive) and 90.4% (inactive)
CN1CCN(CCC=C2c3ccccc3Sc3ccc(S(=O)(=O)N(C)C)cc32)CC1,46.4% (inactive) and 59.2% (inactive),4.86% (active) and 4.22% (active),,,52.7% (inactive) and 61.6% (inactive),26.4% (inactive) and 69.1% (inactive),-42.7% (active),15.9% (inactive) and 40.7% (inactive),-54.1% (active) and -73.3% (active),
CCN(CC)CCCC(CNc1ccnc2cc(Cl)ccc12)c1ccc(Cl)cc1 (stereo not given),-29.5% (active) and 5.81% (active),3.38% (active) and -5.84% (active),,2.34% (active) and 92.4% (inactive),34.2% (inactive) and 19.3% (inactive),-92.8% (active) and -96.9% (active),-77.6% (active) and 97.7% (inactive),-85.5% (active) and -13% (active),-83.7% (active) and -85.7% (active),-71.9% (active) and -57.4% (active)
Cc1cc(O)c(C(C)C)cc1S(=O)(=O)O (tested in a mixture with another compound),96.7% (inactive) and 7.09% (active) and 99.5% (inactive),100% (inactive) and -3.9% (active) and 109% (inactive),,103% (inactive) and 35.4% (inactive) and 100% (inactive),96.1% (inactive) and 19.8% (inactive) and 81.7% (inactive),96.6% (inactive) and -34% (active) and 99.9% (inactive),87.4% (inactive) and 32.5% (inactive) and 91.3% (inactive),92.1% (inactive) and 0.911% (active) and 107% (inactive),110% (inactive) and 40.6% (inactive) and 107% (inactive),90.3% (inactive) and 9.28% (active) and 102% (inactive)
O=c1c2ccccc2nc2n1Cc1nc3ccccc3c(=O)n1C2,90.9% (inactive) and 108% (inactive),111% (inactive) and 103% (inactive),,102% (inactive) and 91.9% (inactive),98.6% (inactive) and 107% (inactive),95.3% (inactive) and 107% (inactive),,96.1% (inactive) and 97.6% (inactive),97.8% (inactive) and 101% (inactive),105% (inactive) and 108% (inactive)
CC(C(=O)O)n1cc(C#N)c(=O)[nH]c1=O (stereo not given),104% (inactive) and 102% (inactive),110% (inactive) and 104% (inactive),,107% (inactive) and 101% (inactive),95.3% (inactive),105% (inactive) and 102% (inactive),103% (inactive) and 99.7% (inactive),110% (inactive) and 98.6% (inactive),110% (inactive),111% (inactive) and 107% (inactive)
CC(C)C(=O)Nc1ccc([N+](=O)[O-])c(C(F)(F)F)c1,94% (inactive) and 100% (inactive),106% (inactive) and 115% (inactive),,96.8% (inactive) and 102% (inactive),69.5% (inactive) and 100% (inactive),85.2% (inactive) and 98.4% (inactive),74.9% (inactive) and 80% (inactive),90% (inactive) and 93.2% (inactive),102% (inactive) and 107% (inactive),98.3% (inactive) and 96.7% (inactive)
CC(C)=CCc1cc(C2COc3cc4c(c(O)c3C2=O)C=CC(C)(C)O4)c(O)cc1O (stereo not given),,,,,,,-86.8% [100 µM] (active) and -97.1% [100 µM] (active),,,
